Data on five compounds can be found in PubChem BioAssay.

Assay [1] is described as follows: reducers of endogenous Her2 protein level, primary screen, SKBR3 breast tumor cells, AlphaScreen, ATP viability (AID 461;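 active = Her2 level under about 52% in both replicate screens, with viability over 70% of control, limit read from the data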;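 as to Her2 level: lower value means less Her2 protein in the cells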;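 as to viability: percent of carrier control wells set as 100% viability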). Conditions: 18-24 h, measured here: SKBR3 viability, ATP luminescence, at 10 µM. Background: Alpha assays give light when donor and acceptor beads are brought close together.
In assay [2] the target is Receptor tyrosine-protein kinase erbB-2 (Homo sapiens) (UniProt P04626). Described as above. Conditions: 18-24 h, at 10 µM, stronger effect = lower value.
Assay [3] in a line: SK-BR-3 cell growth inhibitors, pilot screen, 24 h, human (AID 572;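 active = viability at or below 10% of carrier control in both of two separate runs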;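 also: compound exposure lasted between 18 and 24 h rather than exactly 24 h; 100% = carrier-treated control wells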). Conditions: SK-BR-3 viability, CellTiter-Glo luminescence, at 10 µM, stronger effect = lower value.
Assay [4] can be described thus: HUVEC growth inhibition – cell-based, human, primary screen (AID 575;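 active = viability at or below 30% in both replicate assays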;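 also: 100% = median of untreated cell wells with 0.1% DMSO on each plate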). Conditions: HUVEC proliferation, CellTiter-Glo luminescence, 72 h; at 10 µM; stronger effect = lower value.
Assay [5] in a line: growth inhibitors of H69AR lung tumor, primary screen, human, duplicate replicates (AID 580;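 active = viability at or under a set limit in both replicates, limit being median viability minus 3 SD, cut at about 48% in these data, passing the limit was not always enough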;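 also: 100% = mean luminescence of untreated wells and 0% = no signal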). Conditions: H69AR lung tumor cells viability, ATP luminescence, 72 h; at 10 µM; stronger effect = lower value.
A short description of assay [6]: reversal of MRP1-mediated doxorubicin resistance, pilot screen, H69AR cells, doxorubicin co-treatment (AID 601;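 active = viability loss from added drug above about 55%, and viability with drug at most 40%, in both replicates, limit read from the data, passing the limit was not always enough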). Conditions: CellTiter-Glo, 72 h, at 10 µM; for differential viability (reversal): stronger effect = higher value. Background: ATP-based viability assays read luminescence as a measure of living cells.
Assay [7] is described as follows: 384-well plate pilot, post-Golgi transport modulator project, inhibition of yeast transport mutant growth (AID 636; in the data active = inhibition above about 31%). Conditions: absorbance 615 nm, about 18 h, stronger effect = higher value.
The nature of assay [8]: growth suppression of yeast trafficking mutant, preliminary HTS, modulators of trafficking downstream of Golgi apparatus project, 1536-format plate, OD 615 nm (AID 637; in the data active = inhibition above about 30%). Conditions: yeast transport mutant growth, absorbance 615 nm, 18 h; stronger effect = higher value.
Assay [9] in a line: OD615 S. cerevisiae growth inhibition, permissive medium, pilot counter-assay, permissive growth control for S. cerevisiae lifespan shortening project (AID 705). Conditions: OD615, 24 h, at 10 µM, stronger effect = higher value.
A short description of assay [10]: Restrictive medium S. cerevisiae growth inhibition, OD615, pilot screen of yeast lifespan reduction project, restrictive growth control (AID 706;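 active = growth inhibition above a set limit, 3 SD over mean compound inhibition, in both replicates, cut at about 43% in these data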;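 also: modified DeaD lifespan yeast strain shifted to restrictive glucose medium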). Conditions: OD615, 48 h, at 10 µM, stronger effect = higher value.
Assay [11] can be described thus: viability gain of MRP-1-high H69AR cells under doxorubicin, pilot screen, MRP-1 activator project, CellTiter-Glo, duplicate (AID 807;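 active = viability increase at or above a cutoff of the median across tested compounds plus 3 SD, cut at about 8.5% in these data, passing the limit was not always enough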;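 also: compound pretreatment 18-22 h then 72 h combined with doxorubicin; 0% = doxorubicin alone and 100% = vehicle without doxorubicin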). Conditions: H69AR viability with doxorubicin, CellTiter-Glo luminescence; at 10 µM; stronger effect = higher value.
A short description of assay [12]: growth suppression of beta-catenin knockout HCT116, pilot screen, human colon tumor cells (AID 823;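 active = cell viability at or below a set limit in both duplicate runs, the limit being the all-compound median minus 4 SD, cut at about 23% in these data, passing the limit was not always enough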;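 also: 0% = wells killed by 20 µM Hyamine and 100% = untreated DMSO cell wells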). Conditions: CellTiter-Glo, 60 h, at 10 µM, stronger effect = lower value.
A short description of assay [13]: growth suppression of PTEN-deleted HCT116, pilot screen, cell-based, HCT116 clonal line, CellTiter-Glo (AID 824;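 active = viability at or below 27.92% in each of two runs, the all-compound median minus 4 SD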;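 also: 0% = 20 µM Hyamine control and 100% = vehicle cell control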). Conditions: 60 h, at 10 µM, stronger effect = lower value.
The nature of assay [14]: inhibitors of the yeast RAM network, pilot screen, dse1pr::URA3 reporter, 5-FOA selection (AID 869;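 active = inhibition over a set limit, the all-compound mean plus 3 SD, in both replicate runs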;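 also: 0% = DMSO wells with no growth and 100% = 10 µM 1-NA-PP1 with full growth; RAM network block rescues cells from 5-FOA so hits raise OD615 growth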). Conditions: S. cerevisiae dse1pr::URA3 5-FOA growth, OD615, 2 d; at 10 µM; stronger effect = higher value; strain carries analog-sensitive mutant Cbk1 kinase.
Assay [15] in a line: RAM signaling pathway blockade in yeast – S. cerevisiae, Pdr1DBD-CYC8 efflux-inhibited sensitized strain, primary screen (AID 1298;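 active = RAM network inhibition above 8.4% in each of two replicates, 3 SD over the compound average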;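 also: 0% = DMSO untreated cells without growth and 100% = 10 µM 1-NA-PP1 full growth; higher means more yeast growth rescued from 5-FOA killing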). Conditions: S. cerevisiae cbk1-as DSE1-URA3 strain, 5-FOA growth OD615, 2 d; at 50 µM; stronger effect = higher value.
Setting [16] is: H69AR cells + 2 uM doxorubicin, measured here: viability with 2 uM doxorubicin, stronger effect = lower value.
Setting [17] is: H69AR cells, compound alone cytotoxicity.

Structures are written as SMILES. Records with an inconclusive call do not appear. Activity calls are given as the source filed them.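 The calls were made as follows, unless noted: active = growth inhibition above 25% in both replicates, a cutoff set 3 SD above the mean; inconclusive = above 25% in only one replicate; inactive = the rest.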

Receptor tyrosine-protein kinase erbB-2 (Homo sapiens), sequence (P04626 whole entry, looked up): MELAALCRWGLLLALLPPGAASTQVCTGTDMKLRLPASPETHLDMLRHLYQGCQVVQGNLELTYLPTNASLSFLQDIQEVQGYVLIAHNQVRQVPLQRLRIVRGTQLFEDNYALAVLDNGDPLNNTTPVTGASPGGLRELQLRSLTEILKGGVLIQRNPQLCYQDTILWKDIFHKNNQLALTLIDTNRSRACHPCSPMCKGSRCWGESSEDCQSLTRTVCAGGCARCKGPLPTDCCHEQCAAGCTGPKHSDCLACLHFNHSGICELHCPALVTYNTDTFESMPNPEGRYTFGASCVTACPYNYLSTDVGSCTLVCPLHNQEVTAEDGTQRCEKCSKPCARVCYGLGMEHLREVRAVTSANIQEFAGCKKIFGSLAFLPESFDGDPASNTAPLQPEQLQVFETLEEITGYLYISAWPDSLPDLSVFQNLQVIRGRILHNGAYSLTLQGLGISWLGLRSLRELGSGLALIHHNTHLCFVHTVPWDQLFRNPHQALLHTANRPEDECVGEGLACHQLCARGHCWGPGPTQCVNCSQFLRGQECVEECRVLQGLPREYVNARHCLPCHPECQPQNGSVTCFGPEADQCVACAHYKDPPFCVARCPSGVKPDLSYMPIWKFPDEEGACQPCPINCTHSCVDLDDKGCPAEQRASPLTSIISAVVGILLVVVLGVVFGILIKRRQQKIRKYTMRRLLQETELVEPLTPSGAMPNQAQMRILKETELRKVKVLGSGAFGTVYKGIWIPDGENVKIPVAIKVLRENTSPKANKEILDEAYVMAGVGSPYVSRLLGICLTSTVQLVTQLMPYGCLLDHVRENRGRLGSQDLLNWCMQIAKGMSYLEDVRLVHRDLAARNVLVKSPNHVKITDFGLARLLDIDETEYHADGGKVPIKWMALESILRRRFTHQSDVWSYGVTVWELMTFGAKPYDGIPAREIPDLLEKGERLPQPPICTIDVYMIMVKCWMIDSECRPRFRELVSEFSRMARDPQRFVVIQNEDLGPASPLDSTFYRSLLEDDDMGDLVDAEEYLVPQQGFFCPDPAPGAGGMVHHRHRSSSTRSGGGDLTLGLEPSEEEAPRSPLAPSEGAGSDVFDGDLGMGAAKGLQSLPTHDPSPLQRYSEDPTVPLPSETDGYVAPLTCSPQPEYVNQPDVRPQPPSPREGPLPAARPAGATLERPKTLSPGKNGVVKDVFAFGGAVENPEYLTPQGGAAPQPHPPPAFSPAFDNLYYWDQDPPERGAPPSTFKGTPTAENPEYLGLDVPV

On to `CC1(C)CC(=O)N(CC(=O)NCc2ccccc2)c2ccccc2S1(=O)=O`, for which the viability in assay [1] is 78.5%; in assay [3], 78.5% (inactive); in assay [4], 106% (inactive); in assay [5] it was 92.6% (inactive); in [6] (setting [16]), 101%; in assay [6] (setting [17]), 92.6%. Moreover, the viability was 107% (inactive) in assay [12] and 100% (inactive) in [13]. Further, the Her2 level in assay [2] was 112% (inactive). The differential viability (reversal) in assay [6] (H69AR cells + 2 uM doxorubicin) is -8.55% (inactive). The inhibition was -4.67% (inactive) in assay [7], -1.33% (inactive) in [8] and 0.485% (inactive) in [14]. In addition, the growth inhibition was -3.67% (inactive) in assay [9] and 6.21% (inactive) in assay [10]. The viability increase in assay [11] was -1.93% (inactive). Further, the RAM network inhibition in assay [15] was 3.51% (inactive).

With `CC(Oc1ccccc1)C(=O)NC1CC(C)(C)NC(C)(C)C1` (stereo not given), the viability in assay [1] was 92%; in assay [3], 92% (inactive); in assay [4], 79.8% (inactive); in assay [5] it was 94% (inactive); in assay [6] (setting [16]) it was 91%; in assay [6] (setting [17]), 94%. Further, the viability in [12] was 97.1% (inactive); in [13] it was 96.9% (inactive). Moreover, the Her2 level in [2] is 92.5% (inactive). Besides, the differential viability (reversal) in assay [6] (H69AR cells + 2 uM doxorubicin) was 2.97% (inactive). Also, the results for the inhibition in [7], in assay [8] and in assay [14] were -2.69% (inactive), -1% (inactive) and -0.135% (inactive), respectively. In addition, the growth inhibition in assay [9] is -11.8% (inactive); in assay [10] it was -2.76% (inactive). Besides, the viability increase in assay [11] was -3.63% (inactive). In assay [15], the RAM network inhibition is 2.18% (inactive).

`O=C(c1cnc2n(c1=O)CCS2)N(C1CCCCC1)C1CCCCC1`: the viability was 87% in assay [1]; 87% (inactive) in [3]; 106% (inactive) in assay [4]; 102% (inactive) in assay [5]; 97.4% in assay [6] (setting [16]); 102% in assay [6] (setting [17]). Further, the viability in [12] was 101% (inactive); in [13] it was 92.3% (inactive). The Her2 level in assay [2] was 84% (inactive). Moreover, in [6] (H69AR cells + 2 uM doxorubicin), the differential viability (reversal) was 5.03% (inactive). The values for the inhibition in assay [7], in [8] and in [14] were -4.53% (inactive), -1% (inactive) and 1.71% (inactive), respectively. The growth inhibition in assay [9] is 2.67% (inactive); in [10], -18.9% (inactive). The viability increase in assay [11] is -2.34% (inactive). Moreover, the RAM network inhibition in assay [15] is 2.61% (inactive).

Consider `O=C(NC(=O)c1cccc(F)c1)OC[C@@H]1CCCN2CCCC[C@H]12`, for which the viability is 102% in [1]; 102% (inactive) in assay [3]; 110% (inactive) in assay [4]; 96.5% (inactive) in assay [5]; 95.9% in [6] (setting [16]); 96.5% in assay [6] (setting [17]). The values for the viability in [12] and in assay [13] were 99.4% (inactive) and 96.3% (inactive), respectively. Further, the Her2 level in assay [2] was 111% (inactive). Moreover, the differential viability (reversal) in assay [6] (H69AR cells + 2 uM doxorubicin) was 0.59% (inactive). Besides, the values for the inhibition in assay [7], in [8] and in assay [14] were -6% (inactive), 1.48% (inactive) and 0.89% (inactive), respectively. Moreover, the growth inhibition is 1.28% (inactive) in assay [9] and -9.63% (inactive) in [10]. The viability increase in assay [11] was -0.15% (inactive). The RAM network inhibition in assay [15] is 9.99% (inactive).

On to `Cc1cc(NC(=O)CSc2nc3c(c(=O)n2Cc2ccccc2)SC(C)C3)no1` (stereo not given), for which the viability in assay [1] was 104%; in [3], 104% (inactive); in assay [4] it was 74.5% (inactive); in [5], 92.1% (inactive); in assay [6] (setting [16]), 76.3%; in assay [6] (setting [17]), 92.1%. Besides, the viability in [12] was 100% (inactive); in assay [13], 92.4% (inactive). Besides, the Her2 level in [2] is 106% (inactive). Further, the differential viability (reversal) in assay [6] (H69AR cells + 2 uM doxorubicin) is 15.8% (inactive). Besides, the inhibition was -3.33% (inactive) in [7], -1.83% (inactive) in [8] and 2.35% (inactive) in [14]. The growth inhibition in assay [9] is -2.67% (inactive); in [10], -0.455% (inactive). Moreover, the viability increase in assay [11] was -2.6% (inactive). Further, the RAM network inhibition in assay [15] was 8.6% (inactive).

The term viability denotes a read-out of living cells in per cent, often relative to untreated cells. The inhibition is the change of the read-out against control, counted positive when it falls.
